Records with an inconclusive call do not appear. The source made the active and inactive calls. Rule for the calls, unless noted: active = hit-call score of the fitted dose curve at least 0.9, where 1 is the maximum; inconclusive = response in the unintended direction; inactive = score below 0.9.
What was measured:
[1] = target: mouse Estrogen Receptor alpha (Era), Esr1 (gene 13982) (UniProt P19785); assay: NVS_NR_mERa: NovaScreen (NVS) Nuclear Receptor Binding Assay for mouse Estrogen Receptor alpha (Era) (AID 2283378);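 note: hit means loss of bound radioligand signal relative to DMSO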
Method in brief: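 Extracted mouse Era incubated with tritiated or iodinated radioligand plus test chemical, 18 h. Bound fraction separated on filters, counted by scintillation. DMSO = negative control/baseline; duplicate single-point at 25 uM, then concentration-response follow-up.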

[2] = target: Agonist Androgen Response Element (ARE), AR (gene 367) (UniProt P10275); assay: OT_AR_ARELUC_AG_1440: Odyssey Thera (OT) 24-hour CHO-K1 Luciferase Assay for Agonist Androgen Response Element (ARE) (AID 2283379)
Method in brief: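 Readout: luciferase bioluminescence from CHO-K1 ARE-luc cells, measured 24 h post-dosing; agonism = increased mean luminescence vs DMSO controls, fitted in positive direction.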

[3] = target: Estrogen receptor beta (Homo sapiens) (UniProt Q92731); assay: OT_ER_ERbERb_1440: Odyssey Thera (OT) 24-hour HEK293T Protein-Complementation Assay for Estrogen Receptor-beta/-beta Homodimer (AID 2283380);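 note: fluorescence gain from ER beta LBD homodimer complementation read by laser scanning cytometry; scored as signal increase over DMSO baseline for both agonists and antagonists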
Method in brief: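 Fluorescence increase, nuclear for agonists or whole-cell for antagonists, relative to DMSO vehicle, quantified by laser scanning cytometer after fixation and Draq5 staining. Readout from 24 h treatment of HEK293T cells carrying complementation-paired ER beta LBD (aa 310-547).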

[4] = target: Estrogen receptor (Homo sapiens) (UniProt P03372); assay: OT_ERa_GFPERaERE_0480: Odyssey Thera (OT) 8-hour HeLa Transcription Induction Assay for Estrogen Receptor (AID 2283381; active = hit-call score of the fitted dose curve at least 0.9, where 1 is the maximum; inactive = score below 0.9)
Method in brief: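 GFP-ERE reporter, HeLa, 8 h exposure. Readout: fluorescence microscopy, high-content image analysis. Fit direction positive vs DMSO negative control.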

[5] = target: Estrogen receptor (Homo sapiens) (UniProt P03372); assay: OT_ERa_GFPERaERE_0120: Odyssey Thera (OT) 2-hour HeLa Transcription Induction Assay for Estrogen Receptor (AID 2283382)
Method in brief: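 Fluorescence microscopy read-out: inducible fluorescent protein reporter in HeLa cells, imaged 2 h post-dose. Signal increase over DMSO negative control fitted as single primary endpoint via high content image analysis.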

[6] = target: Peroxisome proliferator-activated receptor gamma (Homo sapiens) (UniProt P37231); assay: OT_PPARg_PPARgSRC1_0480: Odyssey Thera (OT) 8-hour Protein-Complementation Assay for Peroxisome Proliferator-activated Receptor Gamma / SRC-1 Co-activator (AID 2283387);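 note: nuclear to cytoplasmic split Venus YFP fluorescence ratio reporting PPARg SRC-1 interaction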
Method in brief: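 Read-out: 488 nm N/C fluorescence ratio from complemented Venus YFP fragments, ≥350 cells per image, gain-of-signal fitted against DMSO baseline. Fusions of PPARg/SRC-1 with IFP1/IFP2 expressed transiently in HEK293T; compounds applied 8 h.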

[7] = target: Bile acid receptor (Homo sapiens) (UniProt Q96RI1); assay: OT_FXR_FXRSRC1_0480: Odyssey Thera (OT) 8-hour HEK293T Protein-Complementation Assay for Farnesoid X receptor/SRC-1 Co-activator (AID 2283383)
Method in brief: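 Fluorescence intensity read-out, 8 h post-dose, HEK293T protein-fragment complementation; FXR bait and SRC-1 prey each linked to reporter fragments. Activity scored as signal increase over DMSO negative control.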

[8] = target: Bile acid receptor (Homo sapiens) (UniProt Q96RI1); assay: OT_FXR_FXRSRC1_1440: Odyssey Thera (OT) 24-hour HEK293T Protein-Complementation Assay for Farnesoid X receptor/SRC-1 Co-activator (AID 2283384)
Method in brief: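 Fluorescence readout, 24 h post-dose, HEK293T; FXR and SRC-1 fused to complementary reporter fragments, association reconstitutes signal. Positive-direction fit vs DMSO baseline.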

[9] = target: Retinoic acid receptor RXR-alpha (Homo sapiens) (UniProt P19793); assay: OT_NURR1_NURR1RXRa_0480: Odyssey Thera (OT) 8-hour HEK293T Protein Complementation Assay for Nurr1/retinoid X receptor (RXR) (AID 2283385)
Method in brief: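 Read-out: fluorescence from protein-fragment complementation between Nurr1 and RXRα in human HEK293T cells, 8 h after dosing. DMSO served as negative control; increased signal counted as activity.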

[10] = CEETOX_H295R_11DCORT: CeeTox H295R High-throughput Steroidogenesis Assay for 11-Deoxycortisol (11DCORT) (AID 2283432; active = hit-call score of the fitted dose curve at least 0.9, where 1 is the maximum; inactive = score below 0.9;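 for AC50: 11-deoxycortisol secreted into the medium measured by LC-MS/MS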); conditions: actives raise or lower the signal
Method in brief: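 H295R cells; 10 uM forskolin prestim 48 h; compound in 0.1% DMSO 48 h; media extracted with MTBE; 11-deoxycortisol by LC-MS/MS, 7-point standard curve; gain/loss vs DMSO baseline; viability by MTT in same wells.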

[11] = CEETOX_H295R_OHPREG: CeeTox H295R High-throughput Steroidogenesis Assay for OH-Pregnenolone (OHPREG) (AID 2283434; active = hit-call score of the fitted dose curve at least 0.9, where 1 is the maximum; inactive = score below 0.9); conditions: actives raise or lower the signal
Method in brief: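 Secreted 17alpha-hydroxypregnenolone measured by HPLC-MS/MS after liquid-liquid extraction. Human adrenal H295R cells received 48 h forskolin (10 uM) stimulation before 48 h chemical exposure at 0.1% final DMSO; MTT viability in same wells; bidirectional fit against DMSO.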

[12] = CEETOX_H295R_OHPROG: CeeTox H295R High-throughput Steroidogenesis Assay for OH-Progesterone (OHPROG) (AID 2283435; active = hit-call score of the fitted dose curve at least 0.9, where 1 is the maximum; inactive = score below 0.9;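 for AC50: 17alpha-hydroxyprogesterone secreted into medium measured by HPLC-MS/MS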); conditions: actives raise or lower the signal
Method in brief: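 HPLC-MS/MS quantification of 17alpha-hydroxyprogesterone secreted by H295R cells after 48 h chemical exposure, following 48 h 10 uM forskolin prestimulation. Gain or loss of signal fitted relative to DMSO. Viability checked by MTT in the same wells.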

[13] = CEETOX_H295R_CORTIC: CeeTox H295R High-throughput Steroidogenesis Assay for Corticosterone (CORTIC) (AID 2283437; active = hit-call score of the fitted dose curve at least 0.9, where 1 is the maximum; inactive = score below 0.9); conditions: actives raise or lower the signal
Method in brief: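 Medium corticosterone was quantified by tandem mass spectrometry following 48 hours of chemical exposure (0.1% DMSO) in human H295R cells previously stimulated 48 hours with 10 uM forskolin. Viability checked by MTT; chemicals diluted and retested when viability fell below 70%.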

[14] = CEETOX_H295R_CORTISOL: CeeTox H295R High-throughput Steroidogenesis Assay for Cortisol (AID 2283438; active = hit-call score of the fitted dose curve at least 0.9, where 1 is the maximum; inactive = score below 0.9;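 note: cortisol secreted into medium quantified by LC-MS/MS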); conditions: actives raise or lower the signal
Method in brief: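 Read-out: cortisol in culture medium by reverse-phase C18 HPLC with ESI-positive tandem MS, after MTBE liquid-liquid extraction. Cells: human adrenal H295R, forskolin-primed (10 uM, 48 h) before 48 h chemical exposure in 0.1% DMSO.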

[15] = CEETOX_H295R_DOC: CeeTox H295R High-throughput Steroidogenesis Assay for DOC (AID 2283439; active = hit-call score of the fitted dose curve at least 0.9, where 1 is the maximum; inactive = score below 0.9); conditions: actives raise or lower the signal
Method in brief: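 Human adrenocortical H295R cells, passages up to 10, received 10 uM forskolin for 48 h before chemical addition. After another 48 h exposure in 0.1% DMSO, secreted DOC was measured by LC-MS/MS, with gain or loss fitted against DMSO controls.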

[16] = CEETOX_H295R_PROG: CeeTox H295R High-throughput Steroidogenesis Assay for Progesterone (PROG) (AID 2283442; active = hit-call score of the fitted dose curve at least 0.9, where 1 is the maximum; inactive = score below 0.9); conditions: actives raise or lower the signal
Method in brief: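 Steps: seed H295R cells and let them adhere overnight; prime 48 h with 10 uM forskolin; dose with compound in DMSO at 0.1% final for 48 h; extract medium steroids with MTBE; measure progesterone by LC-MS/MS. MTT viability was run in the same wells.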

[17] = target: Retinoic acid receptor RXR-alpha (Homo sapiens) (UniProt P19793); assay: OT_NURR1_NURR1RXRa_1440: Odyssey Thera (OT) 24-hour HEK293T Protein Complementation Assay for Nurr1/retinoid X receptor (RXR) (AID 2283386)
Method in brief: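 Fluorescence PCA read-out; HEK293T; 24 h post-dose; bait/prey fused to reporter fragments; gain-of-signal fit vs DMSO negative control.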

[18] = CEETOX_H295R_ESTRADIOL: CeeTox H295R High-throughput Steroidogenesis Assay for Estradiol (AID 2283440; active = hit-call score of the fitted dose curve at least 0.9, where 1 is the maximum; inactive = score below 0.9;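 note: estradiol secreted into medium quantified by LC-MS/MS after dansyl derivatisation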); conditions: actives raise or lower the signal
Method in brief: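 Estradiol secreted into the medium was measured by tandem mass spectrometry after liquid-liquid extraction and dansylation. Human H295R cells had been forskolin-primed (10 uM, 48 h) before a 48 h chemical exposure with 0.1% DMSO.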

[19] = CEETOX_H295R_ESTRONE: CeeTox H295R High-throughput Steroidogenesis Assay for Estrone (AID 2283441; active = hit-call score of the fitted dose curve at least 0.9, where 1 is the maximum; inactive = score below 0.9;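 note: estrone secreted into medium measured by LC-MS/MS after dansyl derivatization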;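 for AC50: human adrenal H295R cells prestimulated with forskolin for two days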); conditions: actives raise or lower the signal
Method in brief: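 Forskolin-stimulated H295R cells are treated 48 h with chemical, and estrone in the medium is measured by LC-MS/MS. Activity is fitted in both directions relative to DMSO controls, with chemicals diluted until MTT viability reaches at least 70%.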

[20] = target: human Norepinephrine Transporter (NET), SLC6A2 (gene 6530) (UniProt P23975); assay: NVS_TR_hNET: NovaScreen (NVS) Transporter Assay for human Norepinephrine Transporter (NET) (AID 2283377);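 note: cell-free membrane protein extracted from CHO cells expressing human NET; displacement of radioligand from human NET seen as loss of scintillation signal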
Method in brief: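 Single-concentration duplicate screen at 25 uM, then concentration-response for actives; displacement of specific radioligand from human NET in CHO membrane extracts, filter-based scintillation detection at 1 h relative to DMSO.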

Measured: AC50

Agonist Androgen Response Element (ARE), AR (gene 367), sequence (P10275 whole entry, looked up): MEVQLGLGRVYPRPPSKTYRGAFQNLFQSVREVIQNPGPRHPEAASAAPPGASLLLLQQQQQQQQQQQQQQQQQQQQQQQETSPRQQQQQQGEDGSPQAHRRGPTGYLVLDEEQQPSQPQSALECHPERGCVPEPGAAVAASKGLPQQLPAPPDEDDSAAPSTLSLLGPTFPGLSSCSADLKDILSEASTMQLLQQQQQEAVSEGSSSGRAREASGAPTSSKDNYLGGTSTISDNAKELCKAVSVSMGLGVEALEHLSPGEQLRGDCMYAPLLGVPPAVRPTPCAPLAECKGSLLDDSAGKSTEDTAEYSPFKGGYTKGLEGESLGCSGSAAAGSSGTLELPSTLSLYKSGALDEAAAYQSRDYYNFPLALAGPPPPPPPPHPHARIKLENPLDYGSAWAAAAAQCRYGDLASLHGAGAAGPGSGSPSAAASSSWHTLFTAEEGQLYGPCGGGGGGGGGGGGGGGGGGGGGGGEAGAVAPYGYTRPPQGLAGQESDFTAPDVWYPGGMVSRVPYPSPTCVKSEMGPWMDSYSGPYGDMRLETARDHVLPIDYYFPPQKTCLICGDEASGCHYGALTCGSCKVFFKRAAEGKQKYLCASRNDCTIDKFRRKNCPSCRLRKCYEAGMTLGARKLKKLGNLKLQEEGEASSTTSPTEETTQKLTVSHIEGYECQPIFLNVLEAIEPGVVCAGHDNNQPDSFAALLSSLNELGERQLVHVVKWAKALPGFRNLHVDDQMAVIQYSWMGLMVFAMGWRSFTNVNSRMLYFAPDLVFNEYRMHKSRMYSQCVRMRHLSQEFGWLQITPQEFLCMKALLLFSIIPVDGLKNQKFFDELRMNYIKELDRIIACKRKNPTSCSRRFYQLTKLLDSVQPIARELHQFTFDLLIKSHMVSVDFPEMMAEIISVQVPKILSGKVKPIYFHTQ
Bile acid receptor (Homo sapiens), sequence (Q96RI1 whole entry, looked up, the tested form may be a part): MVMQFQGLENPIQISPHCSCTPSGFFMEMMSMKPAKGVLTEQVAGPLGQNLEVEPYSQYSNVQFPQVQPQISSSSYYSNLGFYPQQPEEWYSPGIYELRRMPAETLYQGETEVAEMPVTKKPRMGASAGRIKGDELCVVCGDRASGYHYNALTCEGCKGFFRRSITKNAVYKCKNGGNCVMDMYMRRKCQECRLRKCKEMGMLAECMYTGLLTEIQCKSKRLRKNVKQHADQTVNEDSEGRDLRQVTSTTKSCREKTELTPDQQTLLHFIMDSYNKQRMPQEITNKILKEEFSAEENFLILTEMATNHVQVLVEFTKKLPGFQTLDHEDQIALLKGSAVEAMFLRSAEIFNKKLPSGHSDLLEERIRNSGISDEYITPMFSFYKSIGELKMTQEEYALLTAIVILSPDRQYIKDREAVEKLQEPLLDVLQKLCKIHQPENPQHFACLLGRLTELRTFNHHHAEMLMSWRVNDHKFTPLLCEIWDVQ
human Norepinephrine Transporter (NET), SLC6A2 (gene 6530), sequence (P23975 whole entry, looked up): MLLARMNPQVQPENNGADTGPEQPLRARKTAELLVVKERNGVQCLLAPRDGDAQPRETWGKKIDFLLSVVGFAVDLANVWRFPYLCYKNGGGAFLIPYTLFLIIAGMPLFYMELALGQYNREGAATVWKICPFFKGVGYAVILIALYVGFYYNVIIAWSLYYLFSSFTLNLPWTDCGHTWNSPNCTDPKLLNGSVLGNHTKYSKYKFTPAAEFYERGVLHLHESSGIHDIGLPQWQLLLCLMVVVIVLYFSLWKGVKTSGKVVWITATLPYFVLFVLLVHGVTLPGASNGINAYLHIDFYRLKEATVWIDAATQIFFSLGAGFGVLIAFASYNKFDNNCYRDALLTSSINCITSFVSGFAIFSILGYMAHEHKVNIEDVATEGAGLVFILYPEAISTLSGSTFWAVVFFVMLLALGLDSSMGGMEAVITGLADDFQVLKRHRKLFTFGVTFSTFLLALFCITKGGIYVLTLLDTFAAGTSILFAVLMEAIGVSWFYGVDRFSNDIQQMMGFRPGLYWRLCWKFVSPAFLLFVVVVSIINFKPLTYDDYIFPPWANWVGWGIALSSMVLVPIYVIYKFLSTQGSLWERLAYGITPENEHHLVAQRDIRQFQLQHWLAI
Estrogen receptor beta (Homo sapiens), sequence (Q92731 whole entry, looked up, the tested form may be a part): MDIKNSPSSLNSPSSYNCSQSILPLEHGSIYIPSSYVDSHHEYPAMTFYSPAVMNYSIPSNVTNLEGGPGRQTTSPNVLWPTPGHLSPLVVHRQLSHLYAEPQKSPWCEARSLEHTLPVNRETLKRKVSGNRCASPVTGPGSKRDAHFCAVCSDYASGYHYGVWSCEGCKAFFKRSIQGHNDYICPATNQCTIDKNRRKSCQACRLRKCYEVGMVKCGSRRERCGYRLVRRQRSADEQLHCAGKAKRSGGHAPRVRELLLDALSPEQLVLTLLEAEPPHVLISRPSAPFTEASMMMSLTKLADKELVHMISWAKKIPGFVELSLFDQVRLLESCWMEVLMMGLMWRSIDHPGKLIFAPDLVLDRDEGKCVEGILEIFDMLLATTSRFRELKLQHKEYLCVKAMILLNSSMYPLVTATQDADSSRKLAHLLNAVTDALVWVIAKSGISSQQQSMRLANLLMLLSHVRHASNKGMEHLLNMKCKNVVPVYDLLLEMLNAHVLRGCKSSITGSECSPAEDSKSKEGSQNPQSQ
mouse Estrogen Receptor alpha (Era), Esr1 (gene 13982), sequence (P19785 whole entry, looked up): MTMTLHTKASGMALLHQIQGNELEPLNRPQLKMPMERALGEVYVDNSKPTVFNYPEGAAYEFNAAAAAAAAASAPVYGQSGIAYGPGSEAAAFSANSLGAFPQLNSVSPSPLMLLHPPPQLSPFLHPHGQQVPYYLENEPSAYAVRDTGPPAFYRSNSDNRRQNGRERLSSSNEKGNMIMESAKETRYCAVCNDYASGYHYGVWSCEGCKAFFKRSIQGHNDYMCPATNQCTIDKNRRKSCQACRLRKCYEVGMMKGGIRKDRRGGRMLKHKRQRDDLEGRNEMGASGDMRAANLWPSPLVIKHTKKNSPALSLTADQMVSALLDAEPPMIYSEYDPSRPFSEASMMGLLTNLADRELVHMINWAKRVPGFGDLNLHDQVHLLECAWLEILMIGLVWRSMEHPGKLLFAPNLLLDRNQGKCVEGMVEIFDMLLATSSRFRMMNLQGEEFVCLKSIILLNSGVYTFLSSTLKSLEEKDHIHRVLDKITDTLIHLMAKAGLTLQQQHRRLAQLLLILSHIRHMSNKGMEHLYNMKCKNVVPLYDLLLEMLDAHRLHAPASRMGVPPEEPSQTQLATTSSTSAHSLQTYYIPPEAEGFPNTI
Peroxisome proliferator-activated receptor gamma (Homo sapiens), sequence (P37231 whole entry, looked up, the tested form may be a part): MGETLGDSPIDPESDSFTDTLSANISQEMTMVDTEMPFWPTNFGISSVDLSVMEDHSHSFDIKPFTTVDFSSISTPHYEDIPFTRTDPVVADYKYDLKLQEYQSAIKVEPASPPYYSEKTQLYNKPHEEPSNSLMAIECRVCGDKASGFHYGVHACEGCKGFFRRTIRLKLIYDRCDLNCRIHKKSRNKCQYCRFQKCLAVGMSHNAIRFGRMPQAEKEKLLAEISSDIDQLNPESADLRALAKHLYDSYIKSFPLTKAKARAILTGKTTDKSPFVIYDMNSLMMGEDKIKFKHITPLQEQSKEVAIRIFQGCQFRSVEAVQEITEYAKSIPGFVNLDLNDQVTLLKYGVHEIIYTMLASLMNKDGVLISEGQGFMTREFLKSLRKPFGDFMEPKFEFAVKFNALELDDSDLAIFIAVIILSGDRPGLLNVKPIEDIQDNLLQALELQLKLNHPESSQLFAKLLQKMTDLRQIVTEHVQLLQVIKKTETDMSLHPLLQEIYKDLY
Estrogen receptor (Homo sapiens), sequence (P03372 whole entry, looked up): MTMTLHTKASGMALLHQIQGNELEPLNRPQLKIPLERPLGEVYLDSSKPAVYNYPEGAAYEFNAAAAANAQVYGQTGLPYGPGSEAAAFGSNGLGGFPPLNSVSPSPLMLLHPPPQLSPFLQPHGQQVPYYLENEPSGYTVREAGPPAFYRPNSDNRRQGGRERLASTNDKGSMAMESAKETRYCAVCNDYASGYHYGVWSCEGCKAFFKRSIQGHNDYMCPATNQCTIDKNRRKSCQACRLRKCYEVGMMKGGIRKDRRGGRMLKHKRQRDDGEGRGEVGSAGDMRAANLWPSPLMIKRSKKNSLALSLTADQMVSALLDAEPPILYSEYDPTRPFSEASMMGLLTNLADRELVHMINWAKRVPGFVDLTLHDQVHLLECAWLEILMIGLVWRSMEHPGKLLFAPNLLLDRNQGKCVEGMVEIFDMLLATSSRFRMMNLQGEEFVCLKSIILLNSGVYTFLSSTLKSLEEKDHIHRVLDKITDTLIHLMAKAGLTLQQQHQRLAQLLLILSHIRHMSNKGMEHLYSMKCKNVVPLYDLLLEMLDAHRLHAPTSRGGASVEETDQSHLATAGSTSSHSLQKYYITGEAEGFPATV
Retinoic acid receptor RXR-alpha (Homo sapiens), sequence (P19793 whole entry, looked up, the tested form may be a part): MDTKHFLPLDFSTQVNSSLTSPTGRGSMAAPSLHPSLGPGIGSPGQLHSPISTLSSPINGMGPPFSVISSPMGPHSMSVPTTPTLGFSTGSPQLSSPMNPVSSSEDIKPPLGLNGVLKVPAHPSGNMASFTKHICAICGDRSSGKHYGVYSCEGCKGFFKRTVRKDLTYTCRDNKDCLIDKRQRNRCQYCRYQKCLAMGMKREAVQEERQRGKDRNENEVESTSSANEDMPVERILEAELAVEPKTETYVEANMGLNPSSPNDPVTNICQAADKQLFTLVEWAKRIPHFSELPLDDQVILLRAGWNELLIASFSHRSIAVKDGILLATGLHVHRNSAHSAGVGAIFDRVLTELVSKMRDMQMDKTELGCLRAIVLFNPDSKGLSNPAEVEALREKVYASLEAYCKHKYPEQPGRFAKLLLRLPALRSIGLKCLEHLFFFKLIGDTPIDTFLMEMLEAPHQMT

CCCCCCCCCCCCCC[P+](CCCC)(CCCC)CCCC
active: [4] 10.4 µM | [5] 12.2 µM
inactive: [1] | [2] | [3] | [6]

C[C@]12CC[C@H]3C(=CCc4cc(O)ccc43)[C@@H]1CCC2=O
inactive: [8] | [9] | [6] | [13]
active: [2] 284 nM | [7] 9.93 µM | [10] 17.8 µM | [11] 3.5 µM | [12] 2.87 µM | [14] 13.7 µM | [15] 811 nM | [16] 502 nM

O=C(c1ccccc1)c1ccc(O)cc1O
inactive: [7] | [8] | [9] | [6]
active: [1] 1.22 µM | [4] 8.62 µM | [5] 6.29 µM

CCCCCCCCCc1ccc(OCCO)cc1
active: [2] 238 nM | [3] 4.63 µM | [7] 4.7 µM | [8] 28.8 µM | [17] 32.9 µM
not listed: [20]
inactive: all other assays above

CCCCCCCC/C=C\CCCCCCCC(=O)N(C)CC(=O)O
active: [7] 72.6 µM
inactive: [1] | [3] | [4] | [5] | [8] | [9] | [6]

CC(C)(C)c1cc(CCC(=O)OCC(COC(=O)CCc2cc(C(C)(C)C)c(O)c(C(C)(C)C)c2)(COC(=O)CCc2cc(C(C)(C)C)c(O)c(C(C)(C)C)c2)COC(=O)CCc2cc(C(C)(C)C)c(O)c(C(C)(C)C)c2)cc(C(C)(C)C)c1O
inactive: [1] | [3] | [4] | [5] | [7] | [8] | [9] | [17]

CCN(CC)c1ccc(C=O)c(O)c1
active: [20] 25 µM

CCN=c1cc2oc3cc(NCC)c(C)cc3c(-c3ccccc3C(=O)OCC)c-2cc1C
inactive: [2] | [4] | [5] | [8] | [6]
active: [1] 25 µM | [3] 76.4 µM | [7] 1.36 µM | [9] 0.603 µM | [17] 0.769 µM

CCc1cc(Cc2cc(CC)c(N)c(CC)c2)cc(CC)c1N
active: [7] 11.8 µM | [9] 11.5 µM
inactive: [3] | [4] | [5] | [8] | [6]

O=C1C=CC(=O)N1c1ccccc1
not listed: [7] | [8] | [9] | [17] | [20]
inactive: all other assays above

OCC1CCCO1 (configuration not stated)
inactive: [2] | [3] | [4] | [5] | [7] | [6]

Cc1cc(O)c(C(C)(C)C)cc1C(C)(C)C
active: [20] 16.5 µM | [16] 2640 nM
inactive: [10] | [11] | [12] | [13] | [14] | [15] | [18] | [19]

CCCCC(CC)COC(=O)c1ccc(N(C)C)cc1 (configuration not stated)
active: [7] 32.7 µM | [8] 50 µM | [9] 77.7 µM | [17] 76 µM | [11] 6.35 µM | [12] 6.74 µM | [15] 6740 nM | [16] 6010 nM
not listed: [1] | [2] | [20]
inactive: all other assays above

CCC(Cc1c(I)cc(I)c(N)c1I)C(=O)O (configuration not stated)
inactive: [1] | [4] | [5] | [7] | [8] | [9] | [6]

CCCCCCCC/C=C\CCCCCCCC(=O)OCC(O)CO (configuration not stated)
active: [7] 70.9 µM | [9] 71.1 µM | [17] 90.1 µM
inactive: [2] | [3] | [4] | [5] | [6]

Cc1ccc(O)c(-n2nc3ccccc3n2)c1
inactive: [3] | [4] | [5] | [8] | [9] | [17] | [6]
active: [1] 6.65 µM | [7] 50 µM

CCN=C1C=CC(=C(c2ccc(N(CC)CC)cc2)c2ccc(N(CC)CC)cc2)c2ccccc21
inactive: [2] | [3] | [4] | [5] | [6]

F[Si-2](F)(F)(F)(F)F
inactive: [2] | [3] | [4] | [5] | [7] | [17] | [6]

CSc1ccc(O)cc1C
active: [20] 36.4 µM | [13] 37.6 µM | [18] 28.2 µM | [19] 26.7 µM
inactive: [10] | [11] | [12] | [14] | [15] | [16]

CCCCCCCCCCCCC[N+](C)(C)Cc1ccccc1
active: [1] 8.86 µM | [5] 18.1 µM | [10] 0.287 µM | [11] 0.59 µM | [12] 0.509 µM | [15] 337 nM | [16] 159 nM
not listed: [7] | [8] | [9] | [17] | [20]
inactive: all other assays above
